The record followed here is PubChem BioAssay.

Assay [1] relates to Plasmodium falciparum Sir2 (PF13_0152, Sir2A). The assay can be described thus: Plasmodium falciparum Sir2A binding compounds – biochemical, small-molecule microarray, 635 nm fluorescence, primary screen (AID 1098).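 Also: score merges spot fluorescence intensity with its signal-to-noise ratio.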 Particulars: fluorescence 635 nm, higher = more signal.
Assay [2] can be described thus: probe aDKK1 binding to arrayed compounds – biochemical, biotinylated probe, 635/667 nm fluorescence, primary screen (AID 1099).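 Also: score merges 667nm spot fluorescence with signal to noise across triplicate slides; reference of the scale not given here.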 Particulars: small-molecule microarray, higher = more signal.
A short description of assay [3]: probe aCHRDL2 binding to arrayed compounds – biochemical, biotinylated probe, 635/667 nm fluorescence, primary screen (AID 1100). Particulars: small-molecule microarray, higher = more signal.
A short description of assay [4]: change in splice reporter luminescence, either direction, cell-based, HEK293, spliceosome inhibition project, primary screen (AID 1101).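 Also: HEK293 cells carrying a splicing-competent luciferase reporter gene; test concentration not given here.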 The following applies: HEK293 splicing luciferase reporter, 24 h, higher = more signal, called active from +8 up or from −8 down. (In general: A reporter such as luciferase makes a cellular process visible.)
Assay [5] concerns the target Fibroblast growth factor 10 (Homo sapiens) (UniProt O15520). The assay can be described thus: compounds binding fibroblast growth factor 10 – biochemical, small-molecule microarray, 635 nm fluorescence, primary screen (AID 1102). Particulars: FGF10 binding, fluorescence 635 nm, higher = more signal.
Assay [6] relates to glycogen synthase kinase-3 (GSK3A per assay name; protocol says GSK3B). The assay can be described thus: compounds binding glycogen synthase kinase-3 – biochemical, small-molecule microarray, 635 nm fluorescence, GSK3A, primary screen (AID 1103). Also: the record names both GSK3A and GSK3B. The following applies: fluorescence 635 nm, higher = more signal.
The target of assay [7] is Epidermal growth factor receptor (Homo sapiens) (UniProt P00533). The experiment in a line: compounds binding epidermal growth factor receptor – biochemical, small-molecule microarray, 635 nm fluorescence, primary screen (AID 1104).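 Also: score merges 667 nm emission intensity with spot signal to noise over triplicate slides.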 Particulars: EGFR binding, higher = more signal.
Sequence of Epidermal growth factor receptor (Homo sapiens) (P00533 whole entry, looked up): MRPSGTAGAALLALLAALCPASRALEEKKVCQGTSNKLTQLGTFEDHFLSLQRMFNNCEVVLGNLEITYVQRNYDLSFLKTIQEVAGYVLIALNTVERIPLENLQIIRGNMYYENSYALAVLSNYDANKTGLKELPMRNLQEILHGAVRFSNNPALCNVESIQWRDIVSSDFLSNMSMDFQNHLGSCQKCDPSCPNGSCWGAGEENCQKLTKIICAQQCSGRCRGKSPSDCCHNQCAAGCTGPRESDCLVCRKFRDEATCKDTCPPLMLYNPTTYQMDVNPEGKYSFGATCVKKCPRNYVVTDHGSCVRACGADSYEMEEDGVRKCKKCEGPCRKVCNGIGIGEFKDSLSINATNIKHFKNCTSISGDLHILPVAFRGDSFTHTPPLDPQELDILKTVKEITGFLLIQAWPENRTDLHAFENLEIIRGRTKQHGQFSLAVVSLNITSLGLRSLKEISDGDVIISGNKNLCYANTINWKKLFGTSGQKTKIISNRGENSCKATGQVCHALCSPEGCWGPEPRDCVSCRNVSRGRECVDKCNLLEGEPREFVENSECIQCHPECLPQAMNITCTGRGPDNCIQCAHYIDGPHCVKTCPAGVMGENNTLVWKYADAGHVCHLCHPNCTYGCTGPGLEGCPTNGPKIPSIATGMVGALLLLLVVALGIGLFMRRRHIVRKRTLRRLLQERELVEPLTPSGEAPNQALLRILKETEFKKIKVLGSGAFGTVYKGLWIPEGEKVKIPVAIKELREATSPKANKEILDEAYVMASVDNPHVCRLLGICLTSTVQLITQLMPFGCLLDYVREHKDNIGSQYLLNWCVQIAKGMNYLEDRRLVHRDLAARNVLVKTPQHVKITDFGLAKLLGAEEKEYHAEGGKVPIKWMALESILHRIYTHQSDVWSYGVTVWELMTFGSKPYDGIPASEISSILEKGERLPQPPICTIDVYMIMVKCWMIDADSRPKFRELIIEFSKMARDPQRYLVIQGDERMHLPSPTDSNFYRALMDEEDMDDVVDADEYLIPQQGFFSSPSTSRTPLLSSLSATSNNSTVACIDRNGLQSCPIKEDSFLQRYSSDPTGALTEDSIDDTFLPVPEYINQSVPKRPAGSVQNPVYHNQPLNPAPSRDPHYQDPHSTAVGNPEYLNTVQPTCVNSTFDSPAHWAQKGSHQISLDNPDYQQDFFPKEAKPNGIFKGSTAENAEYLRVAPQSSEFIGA
Assay [8] has as its target Follistatin-related protein 3 (Homo sapiens) (UniProt O95633). The assay can be described thus: compounds binding follistatin-related protein 3 – biochemical, small-molecule microarray, 635 nm fluorescence, primary screen (AID 1105).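 Also: score merges emission near 667 nm and signal to noise per printed spot across three slides.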 The following applies: FSTL3 binding, higher = more signal.
The target in assay [9] is Dickkopf-related protein 1 (Homo sapiens) (UniProt O94907). The experiment in a line: small molecules binding DKK1 protein – biochemical, small-molecule microarray, 635 nm fluorescence scan, primary screen (AID 1106).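 Also: score merges emission near 667 nm with signal to noise over three replicate slides.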 Particulars: higher = more signal.
Sequence of Dickkopf-related protein 1 (Homo sapiens) (O94907 whole entry, looked up): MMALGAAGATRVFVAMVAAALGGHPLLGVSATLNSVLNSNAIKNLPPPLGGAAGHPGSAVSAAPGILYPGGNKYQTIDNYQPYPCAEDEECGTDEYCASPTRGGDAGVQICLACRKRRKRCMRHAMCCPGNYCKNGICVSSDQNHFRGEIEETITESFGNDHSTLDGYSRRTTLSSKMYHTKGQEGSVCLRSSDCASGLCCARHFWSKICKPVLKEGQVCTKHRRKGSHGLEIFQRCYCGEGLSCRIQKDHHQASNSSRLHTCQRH
Assay [10] concerns Inhibin beta A chain (activin A). The experiment in a line: small molecules binding activin A – biochemical, small-molecule microarray, 635 nm fluorescence scan, primary screen (AID 1107).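 Also: mouse activin A protein probed at 4.33 µg/mL on printed slides; score merges bound-protein fluorescence near 667 nm with spot signal-to-noise.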 The following applies: INHBA, higher = more signal.

Active and inactive are the calls of the source.

Sequence of Fibroblast growth factor 10 (Homo sapiens) (O15520 whole entry, looked up): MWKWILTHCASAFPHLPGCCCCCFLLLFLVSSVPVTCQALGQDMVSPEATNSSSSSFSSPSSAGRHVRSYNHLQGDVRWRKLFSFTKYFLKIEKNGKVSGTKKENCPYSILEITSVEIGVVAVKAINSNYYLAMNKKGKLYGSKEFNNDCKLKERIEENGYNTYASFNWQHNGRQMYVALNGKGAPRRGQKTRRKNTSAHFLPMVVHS
Sequence of Follistatin-related protein 3 (Homo sapiens) (O95633 whole entry, looked up): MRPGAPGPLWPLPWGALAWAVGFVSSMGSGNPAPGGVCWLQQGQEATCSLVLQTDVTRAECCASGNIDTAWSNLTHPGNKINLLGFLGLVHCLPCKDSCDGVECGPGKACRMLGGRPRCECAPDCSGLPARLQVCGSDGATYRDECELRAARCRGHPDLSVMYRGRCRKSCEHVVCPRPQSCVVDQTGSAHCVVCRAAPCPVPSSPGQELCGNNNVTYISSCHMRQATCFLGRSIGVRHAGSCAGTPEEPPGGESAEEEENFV

With `C=CCOC(=O)[C@H]1[C@@H]2C(=O)O[C@@H](c3ccccc3)[C@@H](c3ccccc3)N2[C@@H](c2ccc(OCCOC(=O)[C@H]3C[C@H]4C(=O)N[C@@H](CCCCN(C)C)C(=O)N4[C@H]3c3ccc(O)cc3)cc2)[C@]12C(=O)Nc1ccccc12`, the composite z-score in [1] was 0.436; in assay [2] it was 0.638; in [3], 0.4; in [5], 1; in assay [6], 0.957; in assay [7], 0.606. In addition, the composite z-score in assay [8] is 1.4; in assay [9] it was 0.805; in [10] it was 1.04. In addition, in assay [4], the z-score is -0.226 (inactive).
Turning to `CC(=O)NCCCC[C@@H]1NC(=O)[C@@H]2C[C@H](C(=O)NCCCC[N+](C)(C)C)[C@H](c3cccc(OCCO)c3)N2C1=O`, the composite z-score in assay [1] was 1.08; in assay [2], -0.11; in [3], 0.275; in assay [5] it was 0.766; in assay [6], -0.57; in assay [7], -0.734. The composite z-score in [8] was 1.02; in [9] it was 0.232; in assay [10], -0.146. In [4], the z-score was 0.677 (inactive).
Turning to `[N-]=[N+]=NCc1ccccc1C[C@@]1(C(=O)NCCN2CCOCC2)N=C(c2ccc(OCCCO)cc2)O[C@@H]1c1ccccc1CN=[N+]=[N-]`, the composite z-score stood at 0.668 in [1]; 0.914 in assay [2]; 0.491 in assay [3]; 1.15 in assay [5]; 0.602 in assay [6]; 0.244 in [7]. Besides, the composite z-score in [8] was found to be 1.29; in assay [9], 0.855; in assay [10], 0.817. For the same molecule, the z-score in assay [4] is 0.139 (inactive).
As to `O=C1N(CCS(=O)(=O)c2ccccc2)c2ccccc2[C@H]2OC(c3ccc(OCCCO)cc3)=N[C@@]12CCS(=O)(=O)c1ccccc1`, the composite z-score in assay [1] turned out to be 1.31; in [2], 1.59; in [3], 1.16; in [5], 1.35; in assay [6] it was 1.31; in assay [7], 0.736. For the same molecule, the composite z-score in assay [8] amounted to 1.31; in [9] it was 0.9; in assay [10], 1.29. In [4], the z-score was -0.0214 (inactive).
With `CCOC(=O)C[C@H]1[C@H](OC(=O)Cc2ccc3c(c2)OCO3)[C@@H](NC(=O)c2ccccc2)c2cc(OCCCO)ccc2N1C(=O)c1ccccc1`, the composite z-score in [1] is -0.0111; in assay [2] it was -0.0126; in assay [3], -0.0843; in assay [5], 0.603; in assay [6] it was 0.505; in assay [7], 0.437. Further, the composite z-score in assay [8] came to 0.371; in assay [9], 0.276; in assay [10], 0.524. In assay [4], the z-score was -0.299 (inactive).
Consider `C[N+](C)(C)CCCC[C@@H]1NC(=O)[C@@H]2C[C@H](C(=O)NCCCCCNC(=O)CS)[C@H](c3cccc(OCCO)c3)N2C1=O`, for which the composite z-score in [1] was 1.71; in assay [2], -0.14; in assay [3] it was -0.149; in assay [5], 0.545; in assay [6], 0.23; in assay [7] it was 0.0868. For the same molecule, the composite z-score in [8] was -0.19; in assay [9], 0.585; in [10], -0.003. For the same molecule, in [4], the z-score is 0.241 (inactive).
Regarding `C[N+](C)(C)CCCCCCNC(=O)[C@@H]1C[C@@H]2C(=O)NCC(=O)N2[C@@H]1c1cccc(OCCO)c1`, the composite z-score in [1] was 1.23; in assay [2], -0.253; in assay [3], -0.127; in [5], 0.781; in assay [6], 0.496; in assay [7], 0.144. The composite z-score in assay [8] turned out to be 1.44; in assay [9], 1.24; in [10] it was 0.728. For the same molecule, the z-score in assay [4] is -2.5 (inactive).
Turning to `COc1ccc([Si](C)(C)[C@@H]2[C@@H](CCO)O[C@]3(C(=O)N(Cc4ccccc4)c4ccc(N5CCCCC5=O)cc43)[C@H]2C)cc1`, the composite z-score was 0.883 in assay [1]; -0.107 in [2]; -0.0137 in [3]; 0.959 in assay [5]; 1.1 in [6]; 0.197 in assay [7]. In addition, the composite z-score came out at 0.962 in assay [8], 0.218 in [9] and 0.796 in [10]. Besides, the z-score in assay [4] was -4.14 (inactive).
`COCCOC(=O)N1C(=O)[C@@]2(c3cc(C#CC4(O)CCCCCC4)ccc31)[C@H](C(=O)N1CCc3cc(OC)c(OC)cc3C1)[C@H]1C(=O)O[C@H](c3ccccc3)[C@H](c3ccccc3)N1[C@@H]2c1ccccc1OCCO`: the composite z-score was found to be 0.517 in assay [1]; 0.836 in assay [2]; 0.173 in assay [3]; 0.96 in assay [5]; 1.3 in assay [6]; 0.887 in assay [7]. In addition, the composite z-score in [8] was 1.42; in assay [9], 1.69; in assay [10] it was 0.701. In assay [4], the z-score is -0.461 (inactive).
Turning to `C=C[C@@H](O)[C@H]1CC(c2ccccc2)=NO1`, the composite z-score in assay [1] is 1.46; in assay [2], -0.187; in assay [3] it was 0.0537; in [5] it was 0.0244; in assay [6] it was -0.408; in [7] it was 0.449. Also, the composite z-score in assay [8] came out at 0.046; in [9] it was 0.271; in assay [10] it was 0.614. Also, the z-score in assay [4] is 0.147 (inactive).
`C=CCC(OC(C)=O)[C@@H]1[C@@H](N(Cc2cccc3ccccc23)C(=O)Cc2ccc(F)cc2)c2cc(OCCCO)ccc2N1C(=O)Cc1ccc(OC)cc1` (stereo not given in full): the composite z-score is -0.44 in assay [1]; -0.0312 in assay [2]; 0.0398 in [3]; 0.398 in assay [5]; -0.0555 in assay [6]; -0.0723 in assay [7]. In addition, the composite z-score in assay [8] turned out to be 0.665; in assay [9], 0.104; in assay [10], 1.25. Further, the z-score in assay [4] was -1.07 (inactive).
For `CCN(CC)c1ccc(N2CC=CC34O[C@@H]5/C=C\CCCOC(=O)C5[C@H]3C(=O)N(CCCCCO)[C@@H]4C2=O)cc1` (stereo not given in full), the composite z-score was 0.643 in assay [1]; 0.123 in assay [2]; 0.397 in [3]; -1.47 in assay [5]; -1.4 in [6]; -0.983 in assay [7]. The composite z-score was -1.42 in [8], -1.01 in assay [9] and -0.399 in assay [10]. Also, the z-score in assay [4] was 0.643 (inactive).
For `COC(=O)[C@@]1(Cc2ccc(F)cc2)[C@H]2c3cc(C(=O)N(C)C)n(Cc4ccc(C)c(F)c4F)c3C[C@H]2CN1C(=O)c1ccccc1`, the composite z-score was 0.0477 in [1]; 0.871 in assay [2]; 1.03 in assay [3]; 0.158 in [5]; -0.224 in [6]; 0.558 in assay [7]. Moreover, the composite z-score in [8] is -0.0326; in assay [9], -0.693; in assay [10] it was 1.39. Further, the z-score in assay [4] is -0.509 (inactive).
Turning to `O=C1O[C@H](c2ccccc2)[C@H](c2ccccc2)N2[C@H]1[C@@H](C(=O)N1CCN(c3ncccn3)CC1)[C@]1(C(=O)Nc3ccc(C#CCCO)cc31)[C@H]2c1ccccc1OCCO`, the composite z-score in assay [1] was found to be 1.24; in assay [2], 0.0649; in [3], 0.447; in [5] it was 1.15; in [6] it was 1.11; in [7] it was 0.282. Further, the composite z-score in [8] was 0.501; in [9], 0.525; in [10] it was -0.14. For the same molecule, the z-score in assay [4] was 0.105 (inactive).
